This passage reports growth results from PubChem BioAssay (NCI).

Holding throughout (assay): NCI-60 one-dose screen, 48 h (100 = growth as untreated, 0 = no growth, -100 = all killed)
What all share (details): 10 µM unless noted

For experiment [1], the system named is RPMI-8226 leukemia.
In experiment [2] the test system is OVCAR-8 ovarian.
Experiment [3] relates to OVCAR-5 ovarian.
The test system of experiment [4] is OVCAR-4 ovarian.
For experiment [5], the system named is SK-OV-3 ovarian.
Experiment [6] deals with IGROV1 ovarian.
The subject of experiment [7] is OVCAR-3 ovarian.
The test system of experiment [8] is HS 578T breast.
Experiment [9] has as its system NCI/ADR-RES ovarian.
Experiment [10] deals with SR leukemia.

Compounds without any hit were thinned out: in the full panel of roughly 83,000, 20% have a hit.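 Cell lines were cultured in 96-well plates, exposed to a single compound concentration, and assessed for percent growth 48 hours later.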 Unmarked numbers belong to inactive results. The source made the active and inactive calls. How the source made its calls: active means growth percent below 10; inactive means the rest.

Take `O=c1[nH]c2c(s1)CCCC2CN1CCCCC1` (configuration not stated): the growth in [1] is 103%; in experiment [2], 113%; in experiment [3] it was 89.2%; in experiment [4], 113%; in experiment [5], 86.6%; in [6], 120%. Besides, the growth in [7] is 111%; in experiment [8] it was 105%; in [9], 99%.
For `Cn1/c(=N/NC(N)=S)ccc2ccccc21`, the growth in [1] is 78.2%; in [2], 74.6%; in [3], 99%; in experiment [4] it was 93.3%; in experiment [5], 107%; in experiment [6], 44.7%. Also, the growth was 44.1% in experiment [7], 103% in experiment [8] and 77% in [9].
For the molecule `Cc1c(C(=O)NO)sc2ncnc(Nc3ccc(NC(=S)Nc4ccccc4)cc3)c12`, the growth in [10] is 110%; in [2], 103%; in [3], 103%; in [4], 105%; in experiment [5], 121%; in [6] it was 112%. In addition, the growth was 111% in experiment [7], 105% in [8] and 99.6% in experiment [9].
Turning to `O=C1Nc2c(ccc(Cl)c2Cl)/C1=C/c1ccccn1`, the growth in experiment [1] was 107%; in [2], 81%; in [3], 85.1%; in [4], 76.5%; in experiment [5] it was 94%; in [6] it was 73.1%. Also, the growth was 84.6% in experiment [7], 63.9% in experiment [8] and 82.5% in experiment [9].
As for `COc1ccc(Cn2nc(-c3ccccc3)c3c2CCc2cnoc2-3)cc1`, the growth in experiment [10] was 36%; in [2] it was 80.8%; in experiment [3] it was 102%; in [4], 72.1%; in experiment [5], 83.1%; in experiment [6], 86%. Besides, the growth in experiment [7] was 87.4%; in [8], 90.7%; in experiment [9] it was 66.7%.
`Cc1cc(C)n(Nc2nc3ccccc3[nH]c2=O)c(=O)c1C#N`: the growth in experiment [10] was 82.5%; in experiment [2], 97.7%; in experiment [3], 99.7%; in experiment [4] it was 93.4%; in [5] it was 96.9%; in experiment [6], 94.8%. Moreover, the growth in experiment [7] is 101%; in experiment [8], 92.7%; in experiment [9], 101%.
For `COc1ccc(-c2c(-c3ccccc3)noc2N)cc1OC`, the growth was 76.6% in [10]; 100% in experiment [2]; 117% in experiment [3]; 113% in experiment [4]; 107% in experiment [5]; 113% in [6]. Further, the figures for the growth in experiment [7], in experiment [8] and in experiment [9] were 117%, 148% and 104%, respectively.
Turning to `Nc1nnc(C(=O)c2cnc3n(c2=O)CCCCC3)s1`, the growth in experiment [10] is 107%; in [2] it was 105%; in [3], 104%; in experiment [4], 111%; in experiment [5], 101%; in experiment [6], 110%. Moreover, the growth in experiment [7] was 102%; in experiment [8], 99.7%; in experiment [9], 94.7%.
On to `CCN(CCNc1cc(OC)cc2cccnc12)CCc1ccccc1`, for which the growth is 81.6% in experiment [1]; 85.2% in [2]; 93.9% in experiment [3]; 19.1% in [4]; 74.6% in experiment [5]; 94.6% in experiment [6]. For the same molecule, the growth in experiment [7] is 79%; in experiment [8] it was 85.6%; in [9], 81.1%.
Regarding `NC(=O)c1ncn(C2OC(CO)C(O)C2O)n1` (configuration not stated), the growth in experiment [10] is 73.2%; in experiment [2], 87.5%; in [3], 95.2%; in experiment [4], 87.8%; in experiment [5], 87.9%; in experiment [6], 4.17% (active). Moreover, the values for the growth in experiment [7], in [8] and in experiment [9] were 95.1%, 86.4% and 88.6%, respectively.
Turning to `COc1ccc(-n2cc(-c3cc(OC)c(OC)c(OC)c3)n(C(C)=O)c2=O)cc1`, the growth in experiment [1] was 123%; in experiment [2], 91.8%; in [3], 78.3%; in [4] it was 79.9%; in experiment [5], 94.6%; in [6] it was 107%. The growth is 108% in [7], 92.3% in experiment [8] and 100% in experiment [9].
Regarding `O=c1nc2n(nc1/C=C/c1ccco1)CC(c1ccc(Cl)cc1)=NN2`, the growth in experiment [10] was 45%; in experiment [2], 67.9%; in experiment [3], 122%; in experiment [4] it was 95.3%; in experiment [5], 93%; in experiment [6], 8.48% (active). Besides, the growth was 109% in experiment [7], 116% in experiment [8] and 100% in experiment [9].
Turning to `COc1cc(/C=C2\C(=O)N(Cc3ccc(Cl)cc3)c3ccccc32)cc(OC)c1OC`, the growth in [10] is -5.2% (active); in [1], -31.7% (active); in [3], 65.9%; in experiment [4] it was 47.7%; in experiment [5], 79.3%; in experiment [6] it was 9.22% (active). The growth in experiment [7] was -49.6% (active); in experiment [8], -14.3% (active); in experiment [9], 21.4%.
`COc1ccc(-c2cnc(N)nc2-c2ccc(OC)cc2O)cc1`: the growth was 66.9% in experiment [10]; 89.5% in experiment [2]; 102% in experiment [3]; 86.5% in [4]; 103% in [5]; 83.8% in experiment [6]. The growth in experiment [7] was 108%; in experiment [8], 157%; in experiment [9], 85.7%.
With `CCCOc1nc(SCCC)nc2c1cnn2-c1ccccc1`, the growth in [1] is 152%; in [2], 99.2%; in [3], 89.2%; in experiment [4] it was 99.6%; in [5] it was 106%; in experiment [7] it was 94.8%. Moreover, the growth was 126% in [8] and 96% in [9].
As for `O=C(N/N=C/c1ccc(O)c(O)c1)c1sc2ccccc2c1Cl`, the growth in experiment [1] is 16.6%; in experiment [2], 90.4%; in experiment [3] it was 100%; in experiment [4] it was 92.7%; in experiment [5], 75.7%; in [6], 64.1%. Also, the figures for the growth in experiment [7], in experiment [8] and in experiment [9] were 96.9%, 84.4% and 83.7%, respectively.
On to `CCOC(=O)C1=C(C)NC(C)=C(C(=O)OCC)C1c1cc(Br)c(O)c(OC)c1`, for which the growth in experiment [1] is 29.9%; in experiment [2], 25.2%; in experiment [3], 66.7%; in experiment [4] it was 47.4%; in experiment [5], 16.9%; in [6] it was 49.9%. For the same molecule, the growth in experiment [8] was 4.37% (active); in experiment [9] it was -14.5% (active).
`O=S(=O)(c1ccc(N/N=C\c2ccccc2)cc1)c1ccc(N/N=C/c2ccccc2)cc1`: the growth was 85.6% in experiment [1]; 30.3% in [2]; 84.7% in experiment [3]; 44.7% in experiment [4]; 74% in experiment [5]; 72.1% in experiment [6]. The growth in experiment [7] is 72.2%; in experiment [9], 53.1%.
Take `COc1ccc(/C=N/NC(=O)c2cccc3cc[nH]c23)cc1O`: the growth was -19.4% (active) in experiment [1]; 48.8% in experiment [2]; 87.8% in experiment [3]; 49.6% in [4]; 26.1% in experiment [5]; 36.4% in experiment [6]. The growth in [7] is 1.58% (active); in [8], 15.2%; in experiment [9], -7.64% (active).
For the molecule `CCCC/C(=N\N=C(N)N)c1ccc(F)cc1`, the growth in [1] was 36%; in experiment [2], 33.6%; in experiment [3] it was 50.5%; in experiment [4], 39.7%; in experiment [5], 13.7%; in [6], 45%. Also, the figures for the growth in experiment [7], in experiment [8] and in experiment [9] were -11.4% (active), 26.1% and 7.48% (active), respectively.
Take `Cc1ccc(S(=O)(=O)Nc2ccc(Cl)cc2)cc1`: the growth was 101% in experiment [1]; 102% in experiment [2]; 97.3% in experiment [3]; 112% in experiment [5]; 98.9% in experiment [6]; 115% in experiment [7]. Moreover, the growth in experiment [8] was 100%; in experiment [9], 91.9%.
As to `COc1ccc(C2CC(n3nnnc3-c3ccccc3)=NN2)cc1` (configuration not stated), the growth in experiment [1] was 62.5%; in experiment [2], 61.6%; in experiment [3], 66.4%; in experiment [6] it was 64.8%; in experiment [7], 75.1%; in [8], 99%. Moreover, the growth in experiment [9] is 49.9%.
Take `O=C1/C(=C/c2ccc(O)cc2)COc2ccc(-c3ccccc3)cc21`: the growth is -29.7% (active) in experiment [1]; 71.9% in experiment [2]; 102% in experiment [3]; 100% in [4]; 107% in experiment [5]; 51.6% in experiment [6]. Moreover, the values for the growth in experiment [7], in experiment [8] and in [9] were 56.5%, 88.2% and 78.2%, respectively.
As for `NC(=S)N/N=C(\c1ccc(Cl)cc1)C1CC1`, the growth in [1] was 67.3%; in experiment [2], 70.9%; in experiment [3], 95.5%; in experiment [4], 68.2%; in [5], 92.8%; in [6], 45.7%. Moreover, the growth is 58.2% in experiment [7], 99.6% in experiment [8] and 67.3% in experiment [9].
For the molecule `O=C(O)/C=C\C(=O)N1C/C(=C\c2ccccc2Cl)C(=O)/C(=C/c2ccccc2Cl)C1`, the growth was 3.9% (active) in experiment [1]; 4.98% (active) in experiment [2]; 2.41% (active) in experiment [3]; 1.94% (active) in experiment [6]; -37.7% (active) in experiment [7]; 47.1% in [8]. Moreover, in [9], the growth is 4.6% (active).
